Among the data in ChEMBL document CHEMBL3433997, “St. Jude Leishmania screening dataset” (2016) are inhibition values, retold here.

What all share (type): functional
The target of assay [1] is Solute carrier family 2, facilitated glucose transporter member 1 (Homo sapiens) (UniProt P11166). As to the kind of experiment: ST_JUDE_LEISH: Cytotoxicity at 2uM final concentration against transgenic Leishmania Mexicana promastigotes LmGLUT1 that are glucose transport deficient and complemented with the human glucose transporter GLUT1. Activity is measured by DNA content using SYBR green in vitro.

The target in assay [2] is Hexose transporter 1 (Plasmodium falciparum) (UniProt O97467). As to the kind of experiment: ST_JUDE_LEISH: Cytotoxicity at 2uM final concentration against transgenic Leishmania Mexicana promastigotes LmPfHT that are glucose transport deficient and complemented with the Plasmodium falciparum hexose transporter. Activity is measured by DNA content using SYBR green in vitro.

Assay [3] concerns the target Glucose transporter (Leishmania mexicana) (UniProt O61059). Briefly: ST_JUDE_LEISH: Cytotoxicity at 2uM final concentration against transgenic Leishmania Mexicana promastigotes LmGT2 that are glucose transport deficient and complemented with the L. Mexicana glucose transporter 2. Activity is measured by DNA content using SYBR green in vitro.

In general, inhibition refers to the relative decrease from the control value, in per cent.

Sequence of Solute carrier family 2, facilitated glucose transporter member 1 (Homo sapiens) (P11166 whole entry): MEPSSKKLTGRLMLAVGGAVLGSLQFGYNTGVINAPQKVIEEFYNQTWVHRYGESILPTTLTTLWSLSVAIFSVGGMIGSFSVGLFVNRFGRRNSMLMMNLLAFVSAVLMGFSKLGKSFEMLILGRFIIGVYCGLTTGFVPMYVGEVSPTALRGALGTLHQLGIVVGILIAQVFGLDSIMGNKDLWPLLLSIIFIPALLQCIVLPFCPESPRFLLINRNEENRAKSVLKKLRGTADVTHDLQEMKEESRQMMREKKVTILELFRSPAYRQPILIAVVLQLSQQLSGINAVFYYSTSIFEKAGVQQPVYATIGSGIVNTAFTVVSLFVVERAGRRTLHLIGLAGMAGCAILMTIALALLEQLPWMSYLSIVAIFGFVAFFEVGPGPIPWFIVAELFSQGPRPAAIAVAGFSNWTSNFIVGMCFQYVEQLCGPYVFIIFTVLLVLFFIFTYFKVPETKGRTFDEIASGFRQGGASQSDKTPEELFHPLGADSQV

Take `OC(COc1ccccc1-c1nc2ccccc2o1)CN1CCCN(CCc2ccccc2)CC1` (centres undefined): the inhibition in assay [1] was -0.28%; in assay [2] it was -1.19%; in assay [3] it was -0.36%.

Consider `CC1(C)NC(N)=NC(=N)N1OCCc1ccccc1`, for which the results for the inhibition in assay [1], in assay [2] and in assay [3] were 1.18%, 0.77% and 0.66%, respectively.

Consider `CCN(CC)CCCNc1ncc2c(-c3ccc(NC(=O)Nc4cc(C(F)(F)F)ccc4F)c(F)c3)nn(C)c2n1`, for which the inhibition is -0.37% in assay [1], -0.41% in assay [2] and -1.03% in assay [3].

As to `O=C(Nc1ccc(-c2ccc(-c3nc4cc(C(F)(F)F)ccc4[nH]3)s2)cc1)c1ccoc1`, the results for the inhibition in assay [1], in assay [2] and in assay [3] were 0.13%, -0.79% and -1.02%, respectively.

Regarding `c1cc(C2=NC3CCCCC3N2)ccc1OCCCOc1ccc(C2=NC3CCCCC3N2)cc1` (centres undefined), the inhibition in assay [1] worked out at 7.04%; in assay [2] it was 6.74%; in assay [3], 1.12%.

Regarding `c1cc(CNCC2CCCO2)cc(-c2ccc(-c3nc4ccccc4[nH]3)s2)c1` (centres undefined), the inhibition in assay [1] was 0.61%; in assay [2], -3.37%; in assay [3], -0.92%.

On to `Oc1c(C(Nc2nc3ccccc3s2)c2ccc(OC(F)F)cc2)ccc2cccnc12` (centres undefined), for which the inhibition in assay [1] is 4.38%; in assay [2], 0.37%; in assay [3], -1.77%.

Regarding `COc1cc(N)c(Cl)cc1C(=O)NCC1CCN(c2nc(C)cc(C)n2)CC1`, the inhibition in assay [1] is 1.37%; in assay [2], 0.61%; in assay [3], -0.76%.

`Nc1ccc(-c2cnc3[nH]cc(-c4ccc(C(=O)O)cc4)c3c2)cn1`: the inhibition in assay [1] is -0.33%; in assay [2], 0.34%; in assay [3] it was 1.27%.

For the molecule `c1ccc(-c2nc(NC3CCCCC3)cc(C3CC3)n2)nc1`, the inhibition in assay [1] was 1.84%; in assay [2], 1.91%; in assay [3], 1.62%.

For `Cc1cc(NC2CCN(CC3CCCCC3)C2)nc(Nc2ccc(Br)cc2)n1` (centres undefined), the inhibition in assay [1] is -0.39%; in assay [2], 2.78%; in assay [3], 0.66%.

`COc1ccc(-n2ccnc2SCC(=O)Nc2cc(C(F)(F)F)ccc2Cl)c(OC)c1`: the inhibition in assay [1] came to 12.8%; in assay [2], 11.2%; in assay [3], 7.95%.

`N#Cc1c(N2CCN(c3ccc(F)cc3)CC2)nc(N)c2c(N)nc3c(c12)CC(=O)N3C1CC1`: the inhibition was -2.19% in assay [1], 5.18% in assay [2] and 13.5% in assay [3].
